{"source": "the supplement of paper PMC6411743", "experiment_in_all_cases": "NP40-soluble protein abundance relative to vehicle (solubility fold change) (ratio); higher = more soluble protein in presence of AMP-PNP", "key": {"[1]": {"biological_target": "T1, DDX52 (UniProt Q9Y2R4)", "T1 sequence (whole entry)": "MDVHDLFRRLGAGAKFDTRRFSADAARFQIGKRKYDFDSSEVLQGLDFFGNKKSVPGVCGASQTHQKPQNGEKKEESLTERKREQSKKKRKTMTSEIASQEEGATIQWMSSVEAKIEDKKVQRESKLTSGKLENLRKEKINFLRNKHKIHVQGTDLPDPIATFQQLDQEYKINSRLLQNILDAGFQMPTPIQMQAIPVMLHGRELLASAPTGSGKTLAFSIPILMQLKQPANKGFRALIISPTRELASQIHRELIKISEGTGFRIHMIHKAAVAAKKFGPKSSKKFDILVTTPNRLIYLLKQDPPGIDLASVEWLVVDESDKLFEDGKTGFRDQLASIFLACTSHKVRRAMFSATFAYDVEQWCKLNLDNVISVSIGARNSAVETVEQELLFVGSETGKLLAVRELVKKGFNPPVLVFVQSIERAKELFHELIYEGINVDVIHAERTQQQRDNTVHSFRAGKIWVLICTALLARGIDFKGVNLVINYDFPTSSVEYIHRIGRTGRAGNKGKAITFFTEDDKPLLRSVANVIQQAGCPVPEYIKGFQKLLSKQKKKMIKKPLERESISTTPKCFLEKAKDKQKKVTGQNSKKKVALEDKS", "summary_of_the_method": "(§1)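 Crude Jurkat lysate, prepared by Dounce homogenisation, was exposed to eight concentrations from 0.1 to 10 mM for 10 min at room temperature and then 3 min at 37 °C. Solubilisation used 0.8% NP40 with benzonase for 60 min at 4 °C, followed by ultracentrifugation and TMT labelling of the supernatant for LC-MS/MS. After vsn normalisation of intensities, each value is the fold change against the detergent-processed vehicle within each replicate, across three independent experiments.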"}, "[2]": {"biological_target": "T2, NKIRAS1 (UniProt Q9NYS0)", "T2 sequence (whole entry)": "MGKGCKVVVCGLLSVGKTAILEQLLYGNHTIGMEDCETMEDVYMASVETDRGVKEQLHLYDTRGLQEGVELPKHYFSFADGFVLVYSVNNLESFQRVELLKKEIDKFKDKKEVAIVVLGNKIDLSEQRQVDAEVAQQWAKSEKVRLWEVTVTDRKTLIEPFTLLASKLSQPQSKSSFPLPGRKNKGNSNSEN", "summary_of_the_method": "as §1"}, "[3]": {"biological_target": "T3, POLG2 (UniProt Q9UHN1)", "T3 sequence (whole entry)": "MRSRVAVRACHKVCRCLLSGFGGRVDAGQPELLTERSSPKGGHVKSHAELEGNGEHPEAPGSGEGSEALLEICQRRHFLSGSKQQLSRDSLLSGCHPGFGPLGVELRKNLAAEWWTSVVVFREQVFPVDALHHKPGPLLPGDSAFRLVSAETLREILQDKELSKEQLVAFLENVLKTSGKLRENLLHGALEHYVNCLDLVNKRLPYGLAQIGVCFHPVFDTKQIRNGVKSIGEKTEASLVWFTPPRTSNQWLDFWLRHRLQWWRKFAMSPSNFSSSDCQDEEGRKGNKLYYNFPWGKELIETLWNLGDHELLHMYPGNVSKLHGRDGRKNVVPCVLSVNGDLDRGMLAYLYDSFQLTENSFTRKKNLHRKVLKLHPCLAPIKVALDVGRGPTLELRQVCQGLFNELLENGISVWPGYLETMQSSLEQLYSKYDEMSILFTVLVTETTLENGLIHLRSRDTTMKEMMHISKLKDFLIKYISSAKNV", "summary_of_the_method": "as §1"}, "[4]": {"biological_target": "T4, PRKRIP1 (UniProt Q9H875)", "T4 sequence (whole entry)": "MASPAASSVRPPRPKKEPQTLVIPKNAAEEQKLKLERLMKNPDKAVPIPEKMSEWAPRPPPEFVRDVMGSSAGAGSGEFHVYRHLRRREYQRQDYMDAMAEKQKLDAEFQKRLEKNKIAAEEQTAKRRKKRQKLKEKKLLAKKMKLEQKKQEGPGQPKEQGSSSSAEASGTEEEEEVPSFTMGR", "summary_of_the_method": "as §1"}, "[5]": {"biological_target": "T5, SNX6 (UniProt Q9UNH7)", "T5 sequence (whole entry)": "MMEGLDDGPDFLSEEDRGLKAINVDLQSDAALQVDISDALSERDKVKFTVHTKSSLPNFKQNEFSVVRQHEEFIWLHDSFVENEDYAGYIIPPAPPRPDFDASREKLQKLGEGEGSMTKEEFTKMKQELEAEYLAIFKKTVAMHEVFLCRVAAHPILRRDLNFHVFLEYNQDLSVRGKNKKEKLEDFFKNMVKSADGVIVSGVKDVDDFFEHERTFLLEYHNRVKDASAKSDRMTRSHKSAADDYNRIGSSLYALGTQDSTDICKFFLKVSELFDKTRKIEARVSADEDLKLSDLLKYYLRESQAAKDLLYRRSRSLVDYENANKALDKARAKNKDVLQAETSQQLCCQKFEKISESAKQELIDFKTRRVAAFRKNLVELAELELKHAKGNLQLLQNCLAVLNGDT", "summary_of_the_method": "as §1"}, "[6]": {"biological_target": "T6, TFIP11 (UniProt Q9UBB9)", "T6 sequence (whole entry)": "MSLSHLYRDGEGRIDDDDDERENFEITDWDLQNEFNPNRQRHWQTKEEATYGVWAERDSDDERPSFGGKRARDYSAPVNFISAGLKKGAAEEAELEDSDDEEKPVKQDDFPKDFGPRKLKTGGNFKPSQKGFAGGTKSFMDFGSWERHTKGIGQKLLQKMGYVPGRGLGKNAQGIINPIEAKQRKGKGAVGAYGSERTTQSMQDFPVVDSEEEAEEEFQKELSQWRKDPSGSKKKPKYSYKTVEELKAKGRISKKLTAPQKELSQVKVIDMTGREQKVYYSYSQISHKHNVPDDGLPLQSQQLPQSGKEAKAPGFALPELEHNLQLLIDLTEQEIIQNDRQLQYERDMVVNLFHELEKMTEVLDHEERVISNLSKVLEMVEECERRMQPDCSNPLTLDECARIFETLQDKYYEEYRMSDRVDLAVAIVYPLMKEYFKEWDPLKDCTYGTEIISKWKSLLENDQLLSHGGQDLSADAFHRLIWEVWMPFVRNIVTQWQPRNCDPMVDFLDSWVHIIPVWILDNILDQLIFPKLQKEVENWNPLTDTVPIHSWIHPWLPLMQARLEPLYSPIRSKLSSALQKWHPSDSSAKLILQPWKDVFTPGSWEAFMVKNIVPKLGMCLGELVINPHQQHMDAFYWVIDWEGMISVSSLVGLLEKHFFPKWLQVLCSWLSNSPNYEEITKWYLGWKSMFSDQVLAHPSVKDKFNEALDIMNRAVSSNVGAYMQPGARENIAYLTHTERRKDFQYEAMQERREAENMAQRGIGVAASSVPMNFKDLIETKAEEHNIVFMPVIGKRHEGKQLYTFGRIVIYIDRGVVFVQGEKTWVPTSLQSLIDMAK", "summary_of_the_method": "as §1"}, "[7]": {"biological_target": "T7, UniProt Q9BY77|Q9BY77-2", "T7 sequence (whole entry)": "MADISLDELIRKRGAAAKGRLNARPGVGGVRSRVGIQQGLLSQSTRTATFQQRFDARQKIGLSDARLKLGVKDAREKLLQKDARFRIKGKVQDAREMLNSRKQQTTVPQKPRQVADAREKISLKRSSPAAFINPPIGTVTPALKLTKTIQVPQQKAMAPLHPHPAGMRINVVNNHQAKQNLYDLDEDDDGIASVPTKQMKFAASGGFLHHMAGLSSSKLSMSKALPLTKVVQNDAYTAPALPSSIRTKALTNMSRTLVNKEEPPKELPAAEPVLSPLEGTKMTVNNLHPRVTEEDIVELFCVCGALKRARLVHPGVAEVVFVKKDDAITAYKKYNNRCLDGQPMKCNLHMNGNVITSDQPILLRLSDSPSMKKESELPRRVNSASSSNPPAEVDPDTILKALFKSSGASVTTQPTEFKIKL", "summary_of_the_method": "as §1"}}, "note": "± gives the standard deviation of the averaged measurements. Targets with the largest changes are over-represented here; the source holds about 6,200 in all.", "data": [{"smiles": "Nc1ncnc2c1ncn2[C@@H]1O[C@H](COP(=O)(O)OP(=O)(O)NP(=O)(O)O)[C@@H](O)[C@H]1O", "note": "[adenylyl imidodiphosphate]", "values": [{"measurement": "NP40-soluble protein abundance", "setting": "[1]; concentration: 1mM", "value": "1.08 ± 0.094"}, {"measurement": "NP40-soluble protein abundance", "setting": "[1]; concentration: 2mM", "value": "1.1 ± 0.047"}, {"measurement": "NP40-soluble protein abundance", "setting": "[1]; concentration: 4mM", "value": "1.18 ± 0.07"}, {"measurement": "NP40-soluble protein abundance", "setting": "[1]; concentration: 6mM", "value": "1.22 ± 0.038"}, {"measurement": "NP40-soluble protein abundance", "setting": "[1]; concentration: 8mM", "value": "1.28 ± 0.055"}, {"measurement": "NP40-soluble protein abundance", "setting": "[1]; concentration: 10mM", "value": "1.39 ± 0.046"}, {"measurement": "NP40-soluble protein abundance", "setting": "[2]; concentration: 1mM", "value": "1 ± 0.033"}, {"measurement": "NP40-soluble protein abundance", "setting": "[2]; concentration: 2mM", "value": "1.025 ± 0.0079"}, {"measurement": "NP40-soluble protein abundance", "setting": "[2]; concentration: 4mM", "value": "0.981 ± 0.024"}, {"measurement": "NP40-soluble protein abundance", "setting": "[2]; concentration: 6mM", "value": "0.988 ± 0.027"}, {"measurement": "NP40-soluble protein abundance", "setting": "[2]; concentration: 8mM", "value": "1 ± 0.018"}, {"measurement": "NP40-soluble protein abundance", "setting": "[2]; concentration: 10mM", "value": "0.9796 ± 0.0011"}, {"measurement": "NP40-soluble protein abundance", "setting": "[3]; concentration: 1mM", "value": "0.994 ± 0.073"}, {"measurement": "NP40-soluble protein abundance", "setting": "[3]; concentration: 2mM", "value": "1.03 ± 0.056"}, {"measurement": "NP40-soluble protein abundance", "setting": "[3]; concentration: 4mM", "value": "0.996 ± 0.072"}, {"measurement": "NP40-soluble protein abundance", "setting": "[3]; concentration: 6mM", "value": "1.06 ± 0.051"}, {"measurement": "NP40-soluble protein abundance", "setting": "[3]; concentration: 8mM", "value": "1.07 ± 0.043"}, {"measurement": "NP40-soluble protein abundance", "setting": "[3]; concentration: 10mM", "value": "1.05 ± 0.021"}, {"measurement": "NP40-soluble protein abundance", "setting": "[4]; concentration: 1mM", "value": "1.03 ± 0.053"}, {"measurement": "NP40-soluble protein abundance", "setting": "[4]; concentration: 2mM", "value": "1.14 ± 0.12"}, {"measurement": "NP40-soluble protein abundance", "setting": "[4]; concentration: 4mM", "value": "1.1 ± 0.11"}, {"measurement": "NP40-soluble protein abundance", "setting": "[4]; concentration: 6mM", "value": "1.14 ± 0.073"}, {"measurement": "NP40-soluble protein abundance", "setting": "[4]; concentration: 8mM", "value": "1.16 ± 0.1"}, {"measurement": "NP40-soluble protein abundance", "setting": "[4]; concentration: 10mM", "value": "1.15 ± 0.15"}, {"measurement": "NP40-soluble protein abundance", "setting": "[5]; concentration: 1mM", "value": "0.992 ± 0.031"}, {"measurement": "NP40-soluble protein abundance", "setting": "[5]; concentration: 2mM", "value": "1.03 ± 0.12"}, {"measurement": "NP40-soluble protein abundance", "setting": "[5]; concentration: 4mM", "value": "0.991 ± 0.069"}, {"measurement": "NP40-soluble protein abundance", "setting": "[5]; concentration: 6mM", "value": "1.03 ± 0.076"}, {"measurement": "NP40-soluble protein abundance", "setting": "[5]; concentration: 8mM", "value": "1 ± 0.077"}, {"measurement": "NP40-soluble protein abundance", "setting": "[5]; concentration: 10mM", "value": "1.03 ± 0.079"}, {"measurement": "NP40-soluble protein abundance", "setting": "[6]; concentration: 1mM", "value": "1.01 ± 0.028"}, {"measurement": "NP40-soluble protein abundance", "setting": "[6]; concentration: 2mM", "value": "1.01 ± 0.033"}, {"measurement": "NP40-soluble protein abundance", "setting": "[6]; concentration: 4mM", "value": "1.07 ± 0.042"}, {"measurement": "NP40-soluble protein abundance", "setting": "[6]; concentration: 6mM", "value": "1.08 ± 0.05"}, {"measurement": "NP40-soluble protein abundance", "setting": "[6]; concentration: 8mM", "value": "1.09 ± 0.015"}, {"measurement": "NP40-soluble protein abundance", "setting": "[6]; concentration: 10mM", "value": "1.13 ± 0.039"}, {"measurement": "NP40-soluble protein abundance", "setting": "[7]; concentration: 1mM", "value": "1 ± 0.038"}, {"measurement": "NP40-soluble protein abundance", "setting": "[7]; concentration: 2mM", "value": "1.06 ± 0.064"}, {"measurement": "NP40-soluble protein abundance", "setting": "[7]; concentration: 4mM", "value": "1.04 ± 0.042"}]}]}
